# Measured values published in paper PMC7862700, “An all-to-all approach to the identification of sequence-specific readers for epigenetic DNA modifications on cytosine”.
# How the values were obtained:
# Assay in all cases: DAPPL (digital affinity profiling via proximity ligation, sequencing); 10 mM Tris-HCl pH 7.5, 50 mM NaCl, 1 mM DTT, 4% glycerol, room temperature, 30 min; GST-TFs on glutathione beads, 16-mer random dsDNA library, 0.1% formaldehyde crosslink after washing; high values mean tight binding
# FLI1 = target: T1, FLI1 (Homo sapiens, UniProt Q01543 1-452); details: protein: recombinant; tags: N-terminal GST; dsDNA, one strand shown
# T1 sequence: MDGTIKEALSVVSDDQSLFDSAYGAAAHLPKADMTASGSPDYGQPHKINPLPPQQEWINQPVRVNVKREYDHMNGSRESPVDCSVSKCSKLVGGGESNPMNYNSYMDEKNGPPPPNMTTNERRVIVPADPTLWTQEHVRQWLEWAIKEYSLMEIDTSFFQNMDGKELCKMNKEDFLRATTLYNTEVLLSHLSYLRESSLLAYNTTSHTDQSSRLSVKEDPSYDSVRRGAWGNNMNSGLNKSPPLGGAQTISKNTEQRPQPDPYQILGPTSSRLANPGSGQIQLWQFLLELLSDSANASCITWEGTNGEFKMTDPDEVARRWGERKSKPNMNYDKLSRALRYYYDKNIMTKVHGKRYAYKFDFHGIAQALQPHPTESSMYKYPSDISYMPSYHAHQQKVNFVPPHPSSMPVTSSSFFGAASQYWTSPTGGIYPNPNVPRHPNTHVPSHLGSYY
# Procedure, shortened: (§1)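 After expression in yeast as GST fusions, human transcription factors were bound to glutathione beads, DNA-barcoded and mixed with a tag-only sample. The pools were incubated with 200 nmole of a 16-mer random double-stranded DNA library in Tris/NaCl/DTT/glycerol buffer (30 min, room temperature), washed and crosslinked with 0.1% formaldehyde. Proximity ligation with BsaI/T4 ligase ran for 1 h at 37 °C, before PCR amplification and sequencing on an Illumina NextSeq500. Binding signal is a hexamer's read frequency for a factor divided by its frequency for the tag-only sample.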
# ELK1 = target: T2, ELK1 (Homo sapiens, UniProt P19419 1-428); details: protein: recombinant; tags: N-terminal GST; dsDNA, one strand shown
# T2 sequence: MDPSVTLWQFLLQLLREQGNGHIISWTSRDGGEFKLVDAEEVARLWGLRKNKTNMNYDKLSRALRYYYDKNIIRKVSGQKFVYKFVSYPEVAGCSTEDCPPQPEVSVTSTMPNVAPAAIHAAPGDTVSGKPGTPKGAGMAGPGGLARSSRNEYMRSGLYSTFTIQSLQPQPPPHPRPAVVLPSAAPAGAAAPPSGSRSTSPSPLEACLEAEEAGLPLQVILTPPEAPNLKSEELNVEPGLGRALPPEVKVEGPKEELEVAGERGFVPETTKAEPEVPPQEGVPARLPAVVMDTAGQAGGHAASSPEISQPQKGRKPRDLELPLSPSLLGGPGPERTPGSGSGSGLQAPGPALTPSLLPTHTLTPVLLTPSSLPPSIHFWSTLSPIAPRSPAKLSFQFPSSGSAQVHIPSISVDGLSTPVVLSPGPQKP
# Procedure, shortened: as §1
# GABPA = target: T3, GABPA (Homo sapiens, UniProt Q06546 1-454); details: protein: recombinant; tags: N-terminal GST; dsDNA, one strand shown
# T3 sequence: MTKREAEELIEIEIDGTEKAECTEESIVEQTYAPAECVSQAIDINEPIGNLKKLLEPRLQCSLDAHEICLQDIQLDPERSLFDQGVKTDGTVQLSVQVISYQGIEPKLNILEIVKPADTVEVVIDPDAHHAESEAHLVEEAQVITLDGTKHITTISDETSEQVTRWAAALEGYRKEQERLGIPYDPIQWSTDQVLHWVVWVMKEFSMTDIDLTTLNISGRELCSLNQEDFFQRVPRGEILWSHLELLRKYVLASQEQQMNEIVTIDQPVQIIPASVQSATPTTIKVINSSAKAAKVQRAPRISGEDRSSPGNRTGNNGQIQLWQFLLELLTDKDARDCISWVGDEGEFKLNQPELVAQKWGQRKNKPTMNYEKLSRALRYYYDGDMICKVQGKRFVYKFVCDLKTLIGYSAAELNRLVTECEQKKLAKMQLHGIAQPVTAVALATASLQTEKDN
# Procedure, shortened: as §1
# ERG = target: T4, ERG (Homo sapiens, UniProt P11308 1-479); details: protein: recombinant; tags: N-terminal GST; dsDNA, one strand shown
# T4 sequence: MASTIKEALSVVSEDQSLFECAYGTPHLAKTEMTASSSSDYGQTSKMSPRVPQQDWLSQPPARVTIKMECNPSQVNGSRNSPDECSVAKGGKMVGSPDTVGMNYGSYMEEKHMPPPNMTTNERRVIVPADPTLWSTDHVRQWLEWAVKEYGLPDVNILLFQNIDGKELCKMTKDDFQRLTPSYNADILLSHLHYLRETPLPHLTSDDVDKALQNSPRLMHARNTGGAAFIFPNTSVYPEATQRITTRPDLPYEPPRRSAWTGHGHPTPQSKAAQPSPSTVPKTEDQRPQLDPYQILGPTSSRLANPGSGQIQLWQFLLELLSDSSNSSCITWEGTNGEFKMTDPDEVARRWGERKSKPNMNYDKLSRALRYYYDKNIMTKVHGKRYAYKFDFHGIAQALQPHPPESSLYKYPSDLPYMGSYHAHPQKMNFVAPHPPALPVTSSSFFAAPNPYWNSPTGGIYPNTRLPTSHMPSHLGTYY
# Procedure, shortened: as §1
# ELF1 = ELF1 (Homo sapiens, UniProt P32519 1-619); details: protein: recombinant; tags: N-terminal GST; dsDNA, one strand shown
# Procedure, shortened: as §1
# EHF = target: T5, EHF (Homo sapiens, UniProt Q9NZC4 1-300); details: protein: recombinant; tags: N-terminal GST; dsDNA, one strand shown
# T5 sequence: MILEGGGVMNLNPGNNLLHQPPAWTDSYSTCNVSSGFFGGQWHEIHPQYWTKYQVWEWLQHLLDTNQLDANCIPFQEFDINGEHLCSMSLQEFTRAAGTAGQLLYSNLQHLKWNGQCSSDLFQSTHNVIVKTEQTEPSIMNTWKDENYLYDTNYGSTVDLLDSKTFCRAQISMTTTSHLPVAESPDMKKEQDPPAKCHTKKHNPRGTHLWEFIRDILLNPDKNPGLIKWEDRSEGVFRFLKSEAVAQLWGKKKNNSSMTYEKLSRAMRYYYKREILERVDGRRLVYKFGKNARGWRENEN
# Procedure, shortened: as §1
# SPI1 = SPI1 (Homo sapiens, UniProt P17947 1-270); details: protein: recombinant; tags: N-terminal GST; dsDNA, one strand shown
# Procedure, shortened: as §1
# SPIB = SPIB (Homo sapiens, UniProt Q01892 1-262); details: protein: recombinant; tags: N-terminal GST; dsDNA, one strand shown
# Procedure, shortened: as §1
# ELK3 = target: T6, ELK3 (Homo sapiens, UniProt P41970 1-407); details: protein: recombinant; tags: N-terminal GST; dsDNA, one strand shown
# T6 sequence: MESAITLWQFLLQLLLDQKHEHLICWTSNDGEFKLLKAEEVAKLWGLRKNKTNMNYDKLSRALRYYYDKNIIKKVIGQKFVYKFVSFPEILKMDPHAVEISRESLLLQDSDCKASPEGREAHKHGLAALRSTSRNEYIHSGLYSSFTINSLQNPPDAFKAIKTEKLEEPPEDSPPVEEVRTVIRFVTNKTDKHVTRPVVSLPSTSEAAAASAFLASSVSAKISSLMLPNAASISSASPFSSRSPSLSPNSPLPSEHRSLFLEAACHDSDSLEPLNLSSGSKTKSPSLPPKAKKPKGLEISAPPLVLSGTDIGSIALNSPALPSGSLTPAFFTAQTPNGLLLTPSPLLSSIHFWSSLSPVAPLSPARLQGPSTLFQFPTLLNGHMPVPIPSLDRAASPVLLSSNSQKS
# Procedure, shortened: as §1
# FEV = target: T7, FEV (Homo sapiens, UniProt Q99581 1-238); details: protein: recombinant; tags: N-terminal GST; dsDNA, one strand shown
# T7 sequence: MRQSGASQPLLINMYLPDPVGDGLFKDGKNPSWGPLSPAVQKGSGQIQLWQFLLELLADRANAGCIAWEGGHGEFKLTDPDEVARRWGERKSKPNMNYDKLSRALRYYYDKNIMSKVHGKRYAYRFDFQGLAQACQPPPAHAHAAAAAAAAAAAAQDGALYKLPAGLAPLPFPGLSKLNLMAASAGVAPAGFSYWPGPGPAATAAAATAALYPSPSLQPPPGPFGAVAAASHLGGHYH
# Procedure, shortened: as §1
# ETV5 = ETV5 (Homo sapiens, UniProt P41161 1-510); details: protein: recombinant; tags: N-terminal GST; dsDNA, one strand shown
# Procedure, shortened: as §1
# HSF1 = HSF1 (Homo sapiens, UniProt Q00613 1-529); details: protein: recombinant; tags: N-terminal GST; chain copies: 3; dsDNA, one strand shown
# Procedure, shortened: as §1
# SPIC = target: T8, SPIC (Homo sapiens, UniProt Q8N5J4 1-248); details: protein: recombinant; tags: N-terminal GST; dsDNA, one strand shown
# T8 sequence: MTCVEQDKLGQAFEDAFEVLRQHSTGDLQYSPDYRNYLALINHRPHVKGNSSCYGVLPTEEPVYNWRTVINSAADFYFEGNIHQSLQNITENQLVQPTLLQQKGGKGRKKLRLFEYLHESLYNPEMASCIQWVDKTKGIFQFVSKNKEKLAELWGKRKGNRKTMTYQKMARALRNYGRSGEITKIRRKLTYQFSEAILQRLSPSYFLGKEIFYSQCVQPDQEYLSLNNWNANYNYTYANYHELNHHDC
# Procedure, shortened: as §1
# ELF4 = ELF4 (Homo sapiens, UniProt Q99607 1-663); details: protein: recombinant; tags: N-terminal GST; dsDNA, one strand shown
# Procedure, shortened: as §1
# ELK4 = target: T9, ELK4 (Homo sapiens, UniProt P28324-2 1-405); details: protein: recombinant; tags: N-terminal GST; dsDNA, one strand shown
# T9 sequence: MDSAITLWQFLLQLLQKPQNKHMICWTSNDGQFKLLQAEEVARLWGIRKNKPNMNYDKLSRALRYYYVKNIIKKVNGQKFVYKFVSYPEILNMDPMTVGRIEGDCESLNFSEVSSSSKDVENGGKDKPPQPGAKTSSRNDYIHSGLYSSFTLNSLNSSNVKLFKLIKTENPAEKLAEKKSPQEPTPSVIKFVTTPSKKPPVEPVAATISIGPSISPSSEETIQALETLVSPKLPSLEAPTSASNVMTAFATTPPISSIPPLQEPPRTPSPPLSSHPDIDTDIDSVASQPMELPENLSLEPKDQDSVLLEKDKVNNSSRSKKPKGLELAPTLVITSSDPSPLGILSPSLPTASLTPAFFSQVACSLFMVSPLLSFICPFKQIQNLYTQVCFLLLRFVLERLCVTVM
# Procedure, shortened: as §1
# ETV2 = target: T10, ETV2 (Homo sapiens, UniProt O00321 1-342); details: protein: recombinant; tags: N-terminal GST; dsDNA, one strand shown
# T10 sequence: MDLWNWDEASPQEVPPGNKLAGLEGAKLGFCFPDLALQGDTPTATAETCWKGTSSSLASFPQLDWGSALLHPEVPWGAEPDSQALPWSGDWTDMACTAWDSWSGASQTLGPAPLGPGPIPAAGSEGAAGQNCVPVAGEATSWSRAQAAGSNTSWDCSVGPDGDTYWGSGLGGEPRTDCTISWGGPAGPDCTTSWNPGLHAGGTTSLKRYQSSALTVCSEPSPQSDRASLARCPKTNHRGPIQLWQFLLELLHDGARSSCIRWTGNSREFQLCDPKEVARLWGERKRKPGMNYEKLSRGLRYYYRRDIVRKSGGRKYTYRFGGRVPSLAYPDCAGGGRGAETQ
# Procedure, shortened: as §1
# ELF3 = target: T11, ELF3 (Homo sapiens, UniProt P78545 1-371); details: protein: recombinant; tags: N-terminal GST; dsDNA, one strand shown
# T11 sequence: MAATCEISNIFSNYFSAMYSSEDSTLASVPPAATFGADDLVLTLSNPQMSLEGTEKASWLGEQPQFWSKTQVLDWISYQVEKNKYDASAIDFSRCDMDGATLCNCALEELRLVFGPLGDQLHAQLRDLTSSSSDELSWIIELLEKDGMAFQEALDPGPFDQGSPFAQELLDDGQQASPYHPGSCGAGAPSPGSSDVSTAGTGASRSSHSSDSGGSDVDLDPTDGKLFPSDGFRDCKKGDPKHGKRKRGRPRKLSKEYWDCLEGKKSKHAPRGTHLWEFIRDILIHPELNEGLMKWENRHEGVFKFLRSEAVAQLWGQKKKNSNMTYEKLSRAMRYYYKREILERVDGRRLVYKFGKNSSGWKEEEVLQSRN
# Procedure, shortened: as §1
# CRX = CRX (Homo sapiens, UniProt O43186 1-299); details: protein: recombinant; tags: N-terminal GST; dsDNA, one strand shown
# Procedure, shortened: as §1
# ETV1 = ETV1 (Homo sapiens, UniProt P50549 1-477); details: protein: recombinant; tags: N-terminal GST; dsDNA, one strand shown
# Procedure, shortened: as §1
# Sequence of SPIB (Q01892 whole entry): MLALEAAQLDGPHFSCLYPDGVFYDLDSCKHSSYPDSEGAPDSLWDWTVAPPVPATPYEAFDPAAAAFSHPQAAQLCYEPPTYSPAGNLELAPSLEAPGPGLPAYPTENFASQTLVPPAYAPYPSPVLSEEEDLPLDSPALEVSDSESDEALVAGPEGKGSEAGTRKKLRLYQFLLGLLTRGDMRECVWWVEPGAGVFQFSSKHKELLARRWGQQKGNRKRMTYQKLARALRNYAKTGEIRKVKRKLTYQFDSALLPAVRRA
# Sequence of ELF4 (Q99607 whole entry): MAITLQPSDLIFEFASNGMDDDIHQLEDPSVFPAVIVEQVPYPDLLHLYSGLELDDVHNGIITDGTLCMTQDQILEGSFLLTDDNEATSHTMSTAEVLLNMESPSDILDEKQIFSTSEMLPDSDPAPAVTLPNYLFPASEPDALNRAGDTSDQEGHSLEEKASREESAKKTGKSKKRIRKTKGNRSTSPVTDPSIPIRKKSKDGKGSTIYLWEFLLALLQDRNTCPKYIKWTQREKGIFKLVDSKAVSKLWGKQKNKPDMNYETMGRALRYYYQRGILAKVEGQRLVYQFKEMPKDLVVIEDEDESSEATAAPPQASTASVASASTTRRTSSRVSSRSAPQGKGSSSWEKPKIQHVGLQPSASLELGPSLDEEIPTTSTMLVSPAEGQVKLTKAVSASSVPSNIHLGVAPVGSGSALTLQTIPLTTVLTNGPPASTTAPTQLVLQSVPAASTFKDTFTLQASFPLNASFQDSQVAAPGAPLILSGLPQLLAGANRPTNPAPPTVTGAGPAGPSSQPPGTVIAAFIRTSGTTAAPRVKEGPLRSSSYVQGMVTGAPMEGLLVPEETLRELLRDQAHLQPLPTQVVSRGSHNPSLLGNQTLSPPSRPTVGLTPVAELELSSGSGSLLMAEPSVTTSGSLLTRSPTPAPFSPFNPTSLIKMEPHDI
# Sequence of ETV5 (P41161 whole entry): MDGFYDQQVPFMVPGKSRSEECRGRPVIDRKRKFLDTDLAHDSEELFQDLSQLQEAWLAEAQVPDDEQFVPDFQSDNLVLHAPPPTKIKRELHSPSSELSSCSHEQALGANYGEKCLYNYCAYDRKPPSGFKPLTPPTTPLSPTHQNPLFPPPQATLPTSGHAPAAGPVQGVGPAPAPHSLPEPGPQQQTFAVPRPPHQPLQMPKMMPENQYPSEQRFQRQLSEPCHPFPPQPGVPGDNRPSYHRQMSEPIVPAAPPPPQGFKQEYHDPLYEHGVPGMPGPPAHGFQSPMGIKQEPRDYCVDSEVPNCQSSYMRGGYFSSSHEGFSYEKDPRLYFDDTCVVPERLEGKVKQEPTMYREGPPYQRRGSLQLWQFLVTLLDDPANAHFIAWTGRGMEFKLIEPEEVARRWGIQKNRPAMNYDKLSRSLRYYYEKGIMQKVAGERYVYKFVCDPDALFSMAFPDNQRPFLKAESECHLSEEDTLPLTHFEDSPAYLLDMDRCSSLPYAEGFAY
# Sequence of ETV1 (P50549 whole entry): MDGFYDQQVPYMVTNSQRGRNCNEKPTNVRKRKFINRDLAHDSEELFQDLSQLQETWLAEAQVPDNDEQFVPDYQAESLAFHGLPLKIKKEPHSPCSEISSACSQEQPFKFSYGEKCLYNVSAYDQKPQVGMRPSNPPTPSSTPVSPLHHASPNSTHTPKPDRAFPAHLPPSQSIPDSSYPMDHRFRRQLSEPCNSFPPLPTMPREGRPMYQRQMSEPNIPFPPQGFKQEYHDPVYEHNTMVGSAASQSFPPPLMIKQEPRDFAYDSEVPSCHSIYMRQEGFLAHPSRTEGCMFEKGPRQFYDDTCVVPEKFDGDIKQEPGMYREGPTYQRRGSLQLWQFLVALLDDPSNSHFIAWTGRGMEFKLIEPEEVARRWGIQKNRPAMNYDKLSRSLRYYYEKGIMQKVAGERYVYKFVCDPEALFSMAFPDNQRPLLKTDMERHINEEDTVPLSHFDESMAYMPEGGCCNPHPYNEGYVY
# Sequence of ELF1 (P32519 whole entry): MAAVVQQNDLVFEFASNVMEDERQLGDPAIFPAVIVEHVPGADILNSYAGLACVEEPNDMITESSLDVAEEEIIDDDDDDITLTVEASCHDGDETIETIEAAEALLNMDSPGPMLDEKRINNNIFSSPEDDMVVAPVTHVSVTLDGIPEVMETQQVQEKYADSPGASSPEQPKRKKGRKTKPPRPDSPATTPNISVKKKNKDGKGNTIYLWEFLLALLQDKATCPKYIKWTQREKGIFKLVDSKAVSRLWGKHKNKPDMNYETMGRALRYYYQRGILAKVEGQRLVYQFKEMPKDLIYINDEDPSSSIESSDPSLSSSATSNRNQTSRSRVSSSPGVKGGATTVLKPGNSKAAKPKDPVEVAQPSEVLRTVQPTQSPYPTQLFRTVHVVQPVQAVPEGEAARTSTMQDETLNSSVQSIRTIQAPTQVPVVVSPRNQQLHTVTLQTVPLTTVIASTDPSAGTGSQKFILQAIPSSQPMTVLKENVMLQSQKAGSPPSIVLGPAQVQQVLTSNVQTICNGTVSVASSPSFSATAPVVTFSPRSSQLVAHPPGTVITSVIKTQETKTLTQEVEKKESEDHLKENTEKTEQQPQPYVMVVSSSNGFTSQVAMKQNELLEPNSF
# Sequence of CRX (O43186 whole entry): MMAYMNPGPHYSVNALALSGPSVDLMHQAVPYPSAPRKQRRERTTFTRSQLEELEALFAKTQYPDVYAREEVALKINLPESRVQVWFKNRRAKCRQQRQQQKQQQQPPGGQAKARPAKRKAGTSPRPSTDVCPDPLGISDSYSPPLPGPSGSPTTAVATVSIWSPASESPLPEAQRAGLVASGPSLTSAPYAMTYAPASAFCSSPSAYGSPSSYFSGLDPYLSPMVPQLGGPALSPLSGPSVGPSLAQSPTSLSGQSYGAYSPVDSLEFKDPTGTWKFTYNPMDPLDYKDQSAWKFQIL
# Sequence of HSF1 (Q00613 whole entry): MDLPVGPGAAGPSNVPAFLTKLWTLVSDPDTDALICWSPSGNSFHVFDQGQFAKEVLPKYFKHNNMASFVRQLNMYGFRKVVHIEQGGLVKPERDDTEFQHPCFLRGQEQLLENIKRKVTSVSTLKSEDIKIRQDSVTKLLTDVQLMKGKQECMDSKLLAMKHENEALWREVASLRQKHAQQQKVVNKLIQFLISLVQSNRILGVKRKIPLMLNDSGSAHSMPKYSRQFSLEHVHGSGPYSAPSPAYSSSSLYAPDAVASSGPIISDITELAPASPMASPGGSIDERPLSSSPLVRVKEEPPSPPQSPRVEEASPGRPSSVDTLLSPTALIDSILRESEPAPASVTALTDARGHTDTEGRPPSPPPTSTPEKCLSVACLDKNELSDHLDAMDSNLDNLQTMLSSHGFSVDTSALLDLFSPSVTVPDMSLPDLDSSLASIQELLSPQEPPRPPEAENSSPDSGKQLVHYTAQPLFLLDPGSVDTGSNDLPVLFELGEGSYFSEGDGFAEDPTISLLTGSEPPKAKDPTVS
sequence,measurement,setting,value
AAAGAT,binding signal,FLI1,"1.18 fold enrichment (6-mer frequency, TF over GST control)"
same,binding signal,ELK1,"1.21 fold enrichment (6-mer frequency, TF over GST control)"
same,binding signal,GABPA,"1.21 fold enrichment (6-mer frequency, TF over GST control)"
same,binding signal,ERG,"1.21 fold enrichment (6-mer frequency, TF over GST control)"
same,binding signal,ELF1,"1.26 fold enrichment (6-mer frequency, TF over GST control)"
same,binding signal,EHF,"1.18 fold enrichment (6-mer frequency, TF over GST control)"
same,binding signal,SPI1,"1.23 fold enrichment (6-mer frequency, TF over GST control)"
same,binding signal,SPIB,"1.3 fold enrichment (6-mer frequency, TF over GST control)"
same,binding signal,ELK3,"1.13 fold enrichment (6-mer frequency, TF over GST control)"
same,binding signal,FEV,"1.15 fold enrichment (6-mer frequency, TF over GST control)"
same,binding signal,ETV5,"1.25 fold enrichment (6-mer frequency, TF over GST control)"
same,binding signal,HSF1,"1.67 fold enrichment (6-mer frequency, TF over GST control)"
same,binding signal,SPIC,"1.22 fold enrichment (6-mer frequency, TF over GST control)"
same,binding signal,ELF4,"1.24 fold enrichment (6-mer frequency, TF over GST control)"
same,binding signal,ELK4,"1.24 fold enrichment (6-mer frequency, TF over GST control)"
same,binding signal,ETV2,"1.17 fold enrichment (6-mer frequency, TF over GST control)"
same,binding signal,ELF3,"1.16 fold enrichment (6-mer frequency, TF over GST control)"
same,binding signal,CRX,"1.75 fold enrichment (6-mer frequency, TF over GST control)"
same,binding signal,ETV1,"1.27 fold enrichment (6-mer frequency, TF over GST control)"
